Screening results: PubChem, National Center for Advancing Translational Sciences (NCATS)
This is a sample that favours compounds with a hit; in the whole collection about 2.3% have one here.
Nrf2 inh = Nrf2 pathway inhibition; A549 ARE-Fluc reporter, luciferase luminescence, 18-24 h; Potency, µM (highest dose often 46 µM), usual class: inhibitors; 360,000 tested, 2.1% active; AID 504444; note: nearly all actives have a fitted effect of over 60% in size
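In this cell-based qHTS, ARE-driven firefly luciferase in A549 cells reports Nrf2 activity; the luminescent signal after BugLite lysis is the measured value, with a prior CellTiter-Fluor read for cell health.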
Nrf2 ARE act = Nrf2 pathway activation; AREc32 ARE-luciferase reporter (MCF7-derived line), luminescence, 24 h; 410,000 tested, 0.31% active; Potency, µM (series often up to 46.1 µM), usual class: activators; note: nearly all actives have a fitted effect of over 65% in size
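AREc32 cells carrying an ARE-driven firefly luciferase, 1000 cells/well in OPTI-MEM with 5% FBS, dosed after overnight attachment and incubated 24 hr at 37 deg C. Steady-Glo luminescence read after 30 min at RT.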
Rango-impB inh = prevents formation of the Rango-importin beta complex; Q14974; Rango CFP/YFP FRET sensor + importin beta, 45 min; Potency, µM (top dose mostly 92.2 µM); 340,000 tested, 0.031% active; AID 540263; calls by dose curve; note: nearly all actives have a fitted effect of over 15% in size
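Inhibition scored from the CFP 486 nm/YFP 530 nm FRET ratio 45 min after adding 0.125 microM importin beta to 50 nM Rango biosensor preincubated 5 min with compound (room temperature, PBS with DTT, Tween-20, BSA). No-importin wells as positive control.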
Rango release inh = prevents RanGTP from dissociating the Rango-importin beta complex; Potency, µM (doses to about 46.1 µM); 340,000 tested, 0.071% active; Biochemical FRET Rango-importin beta, RanGTP-induced dissociation; AID 540253; O95149+P62826; calls by dose curve; note: nearly all actives have a fitted effect of over 45% in size
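Rango/importin beta premix (0.1/0.25 uM final), PBS + 1 mM DTT + 0.02% Tween-20 + 0.1% BSA; cpd 5 min RT; FRET pre-read; + RanGTP-RCC1 (0.6 uM Ran, 2 mM GTP, 0.2 uM RCC1); 45 min RT; FRET post-read, ex 430, em 486/530 nm.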
A549 tox-1 = kills or reduces viability of A549 cells in Nrf2 counter-screen; Potency, µM (highest dose often 46 µM), usual class: inhibitors; 390,000 tested, 0.16% active; A549 ARE-Fluc cells, CellTiter-Fluor viability, 18-24 h
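Cytotoxicity counterscreen: CellTiter-Fluor fluorescence was measured in A549 ARE_Fluc cells after 18-24 h of compound exposure in a concentration series. The subsequent BugLite luminescent read reports ARE-luciferase activity.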
FLuc counter 3 = firefly luciferase inhibition, Nrf2 hit validation; shares compounds with Nrf2 inh; purified firefly luciferase, luminescence inhibition; Potency, µM (titrated, usually from 57.5 µM), most hits filed as inhibitors; 1,400 tested, 4% active; note: nearly all actives have a fitted effect of over 65% in size
Target sequence (P08659 whole entry, looked up): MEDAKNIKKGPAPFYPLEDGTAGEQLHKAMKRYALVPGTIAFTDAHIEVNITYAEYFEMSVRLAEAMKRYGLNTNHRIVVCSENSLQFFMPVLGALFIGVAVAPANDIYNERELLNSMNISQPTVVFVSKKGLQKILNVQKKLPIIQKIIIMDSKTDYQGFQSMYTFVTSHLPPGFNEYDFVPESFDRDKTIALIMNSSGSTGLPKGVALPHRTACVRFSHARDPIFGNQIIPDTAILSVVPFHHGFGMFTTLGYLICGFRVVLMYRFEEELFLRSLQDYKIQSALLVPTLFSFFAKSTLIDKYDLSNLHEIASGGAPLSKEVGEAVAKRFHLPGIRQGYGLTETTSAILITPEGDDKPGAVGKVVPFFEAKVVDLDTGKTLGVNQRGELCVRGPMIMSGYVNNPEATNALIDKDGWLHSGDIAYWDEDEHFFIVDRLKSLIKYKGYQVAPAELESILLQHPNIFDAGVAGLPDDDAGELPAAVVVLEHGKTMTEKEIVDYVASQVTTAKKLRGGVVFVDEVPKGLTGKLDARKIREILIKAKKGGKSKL
A549 tox-2 = A549 cytotoxicity, Nrf2 inhibitor counterscreen; AID 720523; 1,400 tested, 2% active; Potency, µM (doses to about 46.1 µM), hits mostly inhibitors; shares compounds with Nrf2 inh; A549 ARE-Fluc cells, cytotoxicity counterscreen;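 note: cells exposed to compounds for 18 to 24 hours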
Nrf2 ARE inh = reduces Nrf2 ARE reporter signal in A549 cells; A549 ARE-firefly luciferase reporter, luminescence; shares compounds with Nrf2 inh; 1,400 tested, 74% active; Potency, µM (doses to about 46.1 µM), most hits filed as inhibitors; note: nearly all actives have a fitted effect of over 65% in size
A number is an active result. Unless noted, calls come from the whole dose curve; as a rule, active = well fitted curve in the direction sought with a large enough effect; inconclusive = small, poorly fitted or top-dose-only effect, or another doubt; inactive = no such curve, though single readings can be large; an effect the other way counts as inactive or inconclusive.

O=C(N/N=C/c1ccc([N+](=O)[O-])s1)c1ccccc1Br was read as Nrf2 inh 9.2µM, Nrf2 ARE act inactive, Rango-impB inh inactive, Rango release inh inactive, A549 tox-1 inconclusive, FLuc counter 3 inconclusive, A549 tox-2 inactive and Nrf2 ARE inh 5.8µM.
O=C(Nc1ccccc1)N1CCN(c2ccc(C(F)(F)F)cn2)CC1 was read as Nrf2 inh 6.5µM, Nrf2 ARE act inactive, Rango-impB inh inactive, Rango release inh inactive, A549 tox-1 inactive, FLuc counter 3 inactive, A549 tox-2 inactive and Nrf2 ARE inh 9.2µM.
`O=c1c2sc3ccccc3c2n(Cc2ccccc2F)c(=O)n1-c1ccccc1Cl` gave Nrf2 inh inactive, Nrf2 ARE act inactive and A549 tox-1 inactive.
CCCc1nnc(NC(=O)c2c(O)c3cccc4c3n(c2=O)CC4)s1 was read as Nrf2 inh inactive, Nrf2 ARE act inactive, Rango-impB inh inactive, Rango release inh inactive and A549 tox-1 inactive.
For CCCCn1c(N)c(N(CCOC)C(=O)c2cc(C)oc2C)c(=O)[nH]c1=O the results were Nrf2 inh inactive, Nrf2 ARE act inactive, Rango-impB inh inactive, Rango release inh inactive and A549 tox-1 inactive.
For Fc1ccc(Nc2nc3nonc3nc2Nc2cccc(C(F)(F)F)c2)cc1 the results were Nrf2 inh 1.46µM, Nrf2 ARE act inactive, A549 tox-1 8.2µM, FLuc counter 3 inactive, A549 tox-2 5.8µM and Nrf2 ARE inh 1.03µM.
`Cc1ccc(N2CCN(S(=O)(=O)c3cc(C(=O)Nc4cc(Cl)cc(Cl)c4)ccc3F)CC2C)cc1` (centres undefined) gave Nrf2 ARE act inactive and A549 tox-1 inactive.
Screening O=C(Cn1nnc2sc(-c3ccccc3)cc2c1=O)Nc1cccc(C(F)(F)F)c1 returned Nrf2 inh inactive, Nrf2 ARE act inactive and A549 tox-1 inactive.
`CCC1CN(C(=O)NCc2ccccc2)c2cc(C)ccc2O1` (centres undefined) gave Nrf2 inh inconclusive, Nrf2 ARE act inactive, Rango-impB inh inactive, Rango release inh inactive and A549 tox-1 inconclusive.
For COc1ccc(CNC(=O)Cc2nn(C)c(=O)c3ccccc23)cc1 the results were Nrf2 inh 5.8µM, Nrf2 ARE act inactive, Rango-impB inh inactive, Rango release inh inactive, A549 tox-1 inactive, FLuc counter 3 inactive, A549 tox-2 inactive and Nrf2 ARE inh 4.6µM.
`CCc1ccccc1NC(=O)C(NS(=O)(=O)c1ccc2c(c1)CCC(=O)N2)c1ccccc1` (centres undefined) gave Nrf2 inh inactive, Nrf2 ARE act inactive and A549 tox-1 inactive.
For CCOc1ccccc1C(=O)Oc1c(S(=O)(=O)c2ccc(C)cc2)c(C)nn1-c1ccccc1 the results were Nrf2 inh inactive, Nrf2 ARE act inactive and A549 tox-1 inactive.
Screening Cc1ccc(C(=O)O)cc1N1C(=O)c2cccc3c([N+](=O)[O-])ccc(c23)C1=O returned Nrf2 inh inactive, Nrf2 ARE act inconclusive, Rango-impB inh inconclusive, Rango release inh inconclusive and A549 tox-1 inactive.
For NC1=NC(=O)/C(=C\c2ccsc2)S1 the results were Nrf2 inh inactive, Nrf2 ARE act inconclusive, Rango-impB inh inactive, Rango release inh inactive and A549 tox-1 inactive.
`O=C1CN(C(=O)CNCc2ccccc2)c2ccccc2N1` gave Nrf2 inh inconclusive, Nrf2 ARE act inactive, Rango-impB inh inactive, Rango release inh inactive and A549 tox-1 inactive.
Screening Cc1ccc(CN(Cc2ccco2)c2cnc(S(C)(=O)=O)nc2C(=O)Nc2ccccc2Br)o1 returned Nrf2 inh inactive, Nrf2 ARE act inactive and A549 tox-1 inactive.
CN(C)S(=O)(=O)c1ccc(/C(O)=C2/C(=O)C(=O)N(CCCN3CCOCC3)C2c2ccncc2)cc1 (centres undefined) was read as Nrf2 inh inactive, Nrf2 ARE act inactive, Rango-impB inh inactive, Rango release inh inactive and A549 tox-1 inactive.
`Cc1cc2[nH]c3c(c[n+](C)c4ccccc34)c2cc1C` gave Nrf2 inh 5.8µM, Nrf2 ARE act inactive, Rango-impB inh inconclusive, Rango release inh inactive, A549 tox-1 inconclusive, FLuc counter 3 inactive, A549 tox-2 inactive and Nrf2 ARE inh 7.31µM.
For CCN=c1scc(-c2ccc3c(c2)NC(=O)CO3)n1N=C1CCCC1 the results were Nrf2 inh 16µM, Nrf2 ARE act inactive, Rango-impB inh inconclusive, Rango release inh inactive, A549 tox-1 inactive, FLuc counter 3 inactive, A549 tox-2 inactive and Nrf2 ARE inh 7.3µM.
`Cc1ccc(C)c(OCc2ccc(C(=O)Nc3ccc([N+](=O)[O-])cn3)o2)c1` gave Nrf2 inh 2.9µM, Nrf2 ARE act inactive, Rango-impB inh inactive, Rango release inh inactive, A549 tox-1 inactive, FLuc counter 3 inactive, A549 tox-2 inactive and Nrf2 ARE inh 5.2µM.
`Cc1oc(CN2CCOCC2)cc1C(=O)O` gave Nrf2 inh inactive, Nrf2 ARE act inactive, Rango-impB inh inactive, Rango release inh inactive and A549 tox-1 inactive.
`Cc1ccc(CCNC(=O)C(C)n2nc(C)c3c(C)n(-c4ccccc4)nc3c2=O)cc1` (centres undefined) gave Nrf2 inh inactive, Nrf2 ARE act inactive, Rango-impB inh inactive, Rango release inh inactive and A549 tox-1 inactive.
Screening c1ccc(C[n+]2cccc3c4ccccc4ccc32)cc1 returned Nrf2 inh inconclusive, Nrf2 ARE act inactive, Rango-impB inh inactive, Rango release inh inactive, A549 tox-1 inconclusive, FLuc counter 3 inactive and A549 tox-2 inactive.
`CCOc1ccc(N(C)S(=O)(=O)c2ccc(C)c(C(=O)NCCc3ccc(OC)cc3)c2)cc1` gave Nrf2 inh inconclusive, Nrf2 ARE act inactive, Rango-impB inh inactive, Rango release inh inactive and A549 tox-1 inactive.
For CC1=Nc2cc(C(=O)NCCc3ccc(Cl)cc3)ccc2Sc2ccc(C)cc21 the results were Nrf2 inh 5.2µM, Nrf2 ARE act inactive, A549 tox-1 inconclusive, FLuc counter 3 inactive, A549 tox-2 inactive and Nrf2 ARE inh 21µM.
Screening COc1ccc(CNC(=O)c2cccc(N3CCCS3(=O)=O)c2)cc1OC returned Nrf2 inh 2.6µM, Nrf2 ARE act inactive, A549 tox-1 inactive, FLuc counter 3 inactive, A549 tox-2 inactive and Nrf2 ARE inh inconclusive.
`Cc1ccc(-c2onc(C)c2C)cc1S(=O)(=O)N1c2ccccc2CC1C` (centres undefined) gave Nrf2 inh 8.2µM, Nrf2 ARE act inactive, A549 tox-1 inactive, FLuc counter 3 inactive, A549 tox-2 inactive and Nrf2 ARE inh inconclusive.
